Source: PubChem BioAssay
Shown are actives, neighbours in structure and some others; about 1.5% of the full set was active somewhere.
Nrf2 ARE act = Nrf2 pathway activation; actives 0.31% (n = 410,000); Potency, µM (series often up to 46.1 µM), for the others: at the highest dose activation, actives largely listed as activators; AREc32 ARE-luciferase reporter (MCF7-derived line), luminescence, 24 h; AID 624171; note: potency is the fitted concentration of half-maximal effect; % of control where 0% means no effect; nearly all actives have a fitted effect of over 65% in size
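AREc32_Fluc, 1000 cells/well, OPTI-MEM + 5% FBS, o/n 37 deg C 5% CO2; 23 nL cpd by pin tool, 24 hr; Steady-Glo 30 min RT, luminescence.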
12-LOX inh = blocks human arachidonate 12S-lipoxygenase | P18054 | Potency, µM (doses to about 108 µM), for the others: at the highest dose activity change, negative = inhibition, hits mostly inhibitors | purified 12hLO, xylenol orange hydroperoxide absorbance | actives 1.1% (n = 580,000); note: potency is the fitted concentration of half-maximal effect; % is set by controls: 0 for no effect and ±100 for the full control effect
Target sequence (P18054 whole entry, looked up): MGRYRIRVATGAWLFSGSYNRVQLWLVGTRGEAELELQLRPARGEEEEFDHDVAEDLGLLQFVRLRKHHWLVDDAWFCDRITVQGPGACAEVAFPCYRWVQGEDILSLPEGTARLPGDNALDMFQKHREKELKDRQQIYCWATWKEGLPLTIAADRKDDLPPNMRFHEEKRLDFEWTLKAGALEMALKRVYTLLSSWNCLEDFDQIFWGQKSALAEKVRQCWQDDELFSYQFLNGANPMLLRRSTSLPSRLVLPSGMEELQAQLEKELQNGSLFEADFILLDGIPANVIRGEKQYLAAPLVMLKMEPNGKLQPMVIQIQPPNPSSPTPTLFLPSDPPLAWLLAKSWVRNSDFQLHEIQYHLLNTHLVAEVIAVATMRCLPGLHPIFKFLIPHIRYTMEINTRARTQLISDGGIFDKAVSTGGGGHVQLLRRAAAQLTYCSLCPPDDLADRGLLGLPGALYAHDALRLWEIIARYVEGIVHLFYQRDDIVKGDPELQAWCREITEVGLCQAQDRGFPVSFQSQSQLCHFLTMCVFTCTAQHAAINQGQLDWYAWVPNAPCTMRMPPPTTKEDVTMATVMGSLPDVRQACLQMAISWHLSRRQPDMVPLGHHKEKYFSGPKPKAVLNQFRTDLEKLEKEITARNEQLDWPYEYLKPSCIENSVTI
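Hydroperoxide product was detected by ferrous iron/xylenol orange as the 573 to 405 nm absorbance ratio. Arachidonic acid at 40 uM (final) was turned over for 30 min at room temperature by 150 nM human 12hLO, pH 7.0 Hepes buffer, after 15 min compound preincubation.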
a7 integrin act = integrin-mediated muscular dystrophy alleviation activation; alpha7betagal myoblasts, beta-gal FDG fluorescence, 48 h; Potency, µM (doses to about 38.3 µM), without a hit: top-dose activation, actives largely listed as activators; actives 0.064% (n = 350,000);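 note: potency is the fitted concentration of half-maximal effect; 100% = response of the positive control SU9516; nearly all actives have a fitted effect of over 60% in size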
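alpha7betagal+/- myoblasts (passage 13, 250/well) treated 48 h at 37C with compounds at 1:260 dilution of DMSO stock. Lysed, then beta-galactosidase activity read as FDG fluorescence (ex 480/em 540) after 30 min, with pre-read for autofluorescence.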
uPA generation = blocks generation of uPA at the cell surface. cell surface uPA generation assay, qHTS. Potency, µM (series often up to 38.3 µM), without a hit: top-dose activity change, negative = inhibition, actives largely listed as inhibitors. actives 0.31% (n = 330,000); active = well fitted inhibition curve with a large enough effect; inconclusive = small, poorly fitted or top-dose-only effect; inactive = no such curve, though single readings can be large or run the other way; tested in mouse RAW 264.7 cells; note: potency is the fitted concentration of half-maximal effect; % is set by controls: 0 for no effect and ±100 for the full control effect; nearly all actives have a fitted effect of over 55% in size
IL-2 act = activates IL-2 in a cell-based reporter assay. IL-2 activation reporter assay, cell-based qHTS; stimulated with anti-CD3/CD4/CD28 beads; in transgenic mouse T cells. activation, % (series mostly up to about 46 µM). actives 0.065% (n = 360,000). AID 652025; in the data active = activation above about 50%; inconclusive = mostly about 30% to 49%; note: 0% is about no effect
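Quantitative HTS in unstimulated transgenic mouse T cells, with memory T cells as non-tolerant control and PMA/ionomycin as tolerance-bypass control. Compound pretreatment lasted 60 minutes before 18 h bead stimulation; EGFP/DsRed fluorescence read.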
Active calls of the source: *; u = inconclusive; x = no result given; [ ] = dose if it differs, or a comment. Unless noted, calls come from the whole dose curve; as a rule, active = well fitted curve in the direction sought with a large enough effect; inconclusive = small, poorly fitted or top-dose-only effect, or another doubt; inactive = no such curve, though single readings can be large; an effect the other way counts as inactive or inconclusive.

SMILES	Nrf2 ARE act	12-LOX inh	a7 integrin act	uPA generation	IL-2 act
COc1ccc(-c2cn3c(n2)CO[C@@H](CNCc2ccc(Cl)cc2)C3)cc1	x	8.9µM*	x	x	x
CSC1CCCCC1(O)CSc1nc2c(cc1C#N)CCCC2 (configuration not stated)	-1%	7.1µM*	-23%	4%	0
Cn1cc(C(NS(=O)(=O)c2cccc3c2OCCO3)C2CC(O)C2)cn1 (configuration not stated)	x	9%	x	x	x
Cc1ccc2c(CSc3nnc(NCC(C)C)s3)cc(=O)oc2c1	x	18µM*	x	x	x
CC1=NN(Cc2ccccc2)C(=O)C1C(c1ccc(Cl)cc1)C(C#N)C#N (configuration not stated)	18%	40µM*	-5%	-8%	1
Cc1ccc(C(=O)c2cnc3cc4c(cc3c2S(=O)(=O)c2ccccc2)OCCO4)cc1	13µM*	1%	-54%	-12%	-1
C/C(=N\NC(=O)c1cc2c(s1)CCC(C)C2)c1ccc[nH]1 (configuration not stated)	5%	19%	31%	u	1
O=C(CSc1nc2cc(Cl)ccc2s1)Nc1cccc(F)c1	x	-33%	x	x	x
CSC1=NC(C)(C)C=C(/C=C/c2c(Cl)cccc2Cl)N1	u	-3%	-2%	-6%	2
Cc1nsc(N)c1C(=O)OCc1csc(-c2ccccc2)n1	x	25µM*	x	x	x
O=C(Nc1ccc(-c2nc3ccccc3o2)cc1)C1CCCO1 (configuration not stated)	0%	2%	7%[7.66 µM]	x	-2
CN1CCN(C(=O)c2cccnc2-c2nc3ccccc3s2)CC1	x	32µM*	x	x	x
Cn1nnnc1Sc1ncnc2scc(-c3cccc(S(C)(=O)=O)c3)c12	-2%	-5%	x	-6%	-1
COc1ccc(-c2nc(-c3cccs3)no2)cc1	2%	-5%	u	-11%	-1
CN1CCN(C(=O)CCN2C(=O)/C(=C\c3ccc(Cl)cc3Cl)SC2=S)CC1	13µM*	u	-65%	-3%	-4
COc1ccccc1-n1cnnc1SCc1csc(-c2ccccc2)n1	4%	475%	8%	5%	0
CCOc1ccc(C2C(C#N)=C(N)SC(N)=C2C#N)cc1OCC	0%	u	-22%	-2%	3
N/C(=N\c1ncccn1)Nc1ccccc1	x	48%	x	x	x
CN(Cc1nc2ccsc2c(=O)[nH]1)C(=O)COc1cccc(F)c1	x	5µM*	x	x	x
COC(=O)c1ccccc1NC(=O)c1cc[n+](C)cc1	0%	u	5%	-1%	1
CCNC(=O)COC(=O)c1cc(-c2ccco2)nc2ccccc12	u	7.1µM*	5.6µM*	-1%	0
CN(C(=O)Cn1nc2n(c1=O)CCCCC2)C1CCCCC1	x	77%	x	x	x
CCOc1cc(-c2ccc(C)cc2)nc2ccc(C(=O)NCCCN(CC)CC)cc12	x	10%	x	x	x
CC(C)(C)c1ccc(C(=O)Nc2cccc([N+](=O)[O-])c2)cc1	10%	-21%	-46%	-10%	-1
Cc1ccc(C(=O)N2CC(CO)C3(CCNCC3)C2)c(C)c1 (configuration not stated)	x	39%	x	x	x
SMILES	Nrf2 ARE act	12-LOX inh	a7 integrin act	uPA generation	IL-2 act
O=S(=O)(NCc1ccccc1)c1ccc(-c2cnc(C3CC3)o2)cc1	-1%	-12%	-32%	5.6µM*	0
O=C(Nc1nnc(-c2ccco2)o1)c1ccc(Cl)cc1	10%	25µM*	-48%	-4%	0
O=C(OCc1nc2ccccc2s1)c1ccc(Br)s1	11µM*	12%	-8%	x	-2
COc1ccc2nc(NC(=O)c3nc(S(=O)(=O)Cc4ccccc4F)ncc3Cl)sc2c1	10µM*	-1%	x	x	x
CN(Cc1ccccc1)C(=O)C[C@@H]1O[C@H](CNC(=O)c2ccno2)[C@@H](O)[C@H]1O	x	28µM*	x	x	x
Cc1ccc(-c2nc(C(Cl)Cl)c3ccccc3n2)cc1	5%	1%	-71%	1µM*	-3
Fc1ccc(NC(=S)NCCc2c[nH]c3ccccc23)cc1	x	-27%	x	x	x
COc1cccc(CNc2ncc(-c3ccc(Br)cc3)n2C)c1	6%	8.9µM*	x	x	x
CC(=O)Oc1cc2c(cc1Cl)C(c1cccs1)CC1(CC(C)(C)NC(=S)N1)O2 (configuration not stated)	3%	32µM*	23%	-9%	-4
N/C(=N\OC(=O)/C=C/c1ccc(Br)cc1)c1ccccn1	10%	-20%	-24%	-2%	1
CC1(C(=O)O)CCCCC(=O)N1 (configuration not stated)	x	1%	x	x	x
C=CCOC(=O)c1cc(-c2ccc(/C=C3\C(=O)NC(=O)C(C#N)=C3C)o2)ccc1Cl	0%	7.1µM*	-41%	0%	1
COc1cc(OC)cc(C(=O)N2CCC(c3n[nH]c(=O)n3-c3ccc(C)cc3)CC2)c1	x	5%	x	x	x
C/C(=N\NC(=O)Cc1ccccc1)c1ccc(Br)s1	0%	0%	-4%	8%	0
C[C@@H]1CN([C@H](C)CO)C(=O)c2cc(Br)cnc2O[C@@H]1CN(C)C(=O)CC1CC1	0%	-6%	-1%	x	0
CC(=O)NC1(C)CCCN(Cc2cccc(Nc3ccccc3)c2)C1 (configuration not stated)	x	-21%[176 µM]	x	x	x
COc1cc(OC)c(CC2C(=O)Nc3cc(Cl)ccc32)c(OC)c1 (configuration not stated)	x	18µM*	x	x	x
Oc1ccccc1CNC1(Cc2cc(-c3ccccn3)on2)COC1	x	-3%[176 µM]	x	x	x
CC(=O)Nc1ccc(CN2CCC3(Cc4ccccc4CNC3=O)C2)cc1 (configuration not stated)	x	7%[6.33 µM]	x	x	x
CCc1c(C(=O)N2CCc3c(c(C(=O)O)nn3CC3CC3)C2)csc1C	x	35µM*	x	x	x
Cc1cc(Cl)c(Cl)cc1S(=O)(=O)N(C)C	x	-22%	x	x	x
Cc1ccc(NC(=O)Cn2c(C)cc3nc4n(c(=O)c32)CCCC4)c(Cl)c1	x	29%	x	x	x
O=C(NC(=S)Nc1ccc(S(=O)(=O)NC2CCCCC2)cc1)c1cccs1	3%	16µM*	-20%	3%	-3
Fc1ccc(N/N=C/c2ccc(F)c(F)c2)c(F)c1	x	7.9µM*	x	x	x
COc1ccc(CCn2c(=N)c(S(=O)(=O)c3ccc(C)cc3)cc3c(=O)n4ccccc4nc32)cc1	0%	-2%	u	-5%	61*
O=[N+]([O-])c1ccccc1-c1ccc(C(=S)N2CCCC2)o1	14%	40µM*	-12%	-16%	-1
COc1cc2c(cc1NC(=O)Cc1ccccc1C)oc1ccccc12	x	5%	x	x	x
